Hits are enriched below; roughly 18% of the tested compounds scored in any of these assays.
TDP1 cell noCPT = qHTS for Inhibitors of human tyrosyl-DNA phosphodiesterase 1 (TDP1): qHTS in cells in absence of CPT; DT40 Tdp1-/- hTDP1 cells, no CPT, ATP luminescence, 48 h; 420,000 compounds, 15% hits; Potency, µM (doses to about 46.2 µM), for inactives: at the highest dose activity change, negative = growth inhibition, actives largely listed as inhibitors; also: nearly all actives have a fitted effect of over 55% in size
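Chicken DT40 Tdp1-/- cells stably complemented with human TDP1 were seeded at 400 cells/well with DMSO in place of 20 nM camptothecin. After compound pinning, cells grew at least 48 hr at 37 °C; viability read by CellTiter-Glo luminescence.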
TDP1 cell CPT = DT40-hTDP1 cell growth loss with CPT | chicken DT40 Tdp1-/-;hTDP1 cells + 20 nM CPT, ATP luminescence, 48 h | 420,000 compounds, 12% hits | Potency, µM (titrated, usually from 46.2 µM), inactives show at the highest dose activity change, negative = growth inhibition, usual class: inhibitors; also: nearly all actives have a fitted effect of over 55% in size
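Chicken DT40 Tdp1-/- cells stably complemented with human TDP1 were seeded at 400 cells/well in medium containing 20 nM camptothecin, exposed to pin-transferred compounds, and grown at 37 °C for at least 48 hr. Viability was read as ATP luminescence.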
VDR inh = inhibitors of human vitamin D receptor; Potency, µM, without a hit: max response, negative = inhibition, most hits filed as inhibitors; VDR-SRC2-3 peptide fluorescence polarization, 2 h; AID 504847; 400,000 compounds, 0.93% hits; P11473
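FP read-out; VDR + SRC2-3 coactivator peptide; 23 nl compound by pintool; 2 h RT incubation; reagents held at 4 deg C, protected from light.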
KAT2A inh = GCN5L2 (KAT2A) acetyltransferase inhibition; GCN5L2 HAT assay, ThioGlo1 CoA-SH fluorescence; Potency, µM (titrated, usually from 58.9 µM), inactives show top-dose activity change, negative = inhibition, usual class: inhibitors; 390,000 compounds, 0.21% hits; Q92830
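qHTS, 1536-well. 20nM enzyme, pH 7.5 HEPES/EDTA/Tween-20 buffer; 15 min compound preinc., RT. Start: 75uM H3(1-25), 70uM AcCoA, 50uM ThioGlo1. Read Ex340/Em540 at t=0 (autofluorescence flag) and t=20 min.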
PLK1 PBD inh = blocks phosphopeptide binding to human PLK1 polo-box domain | Potency, µM, without a hit: max response, negative = inhibition, actives largely listed as inhibitors | P53350 | Plk1 PBD binding of FITC phosphopeptide, fluorescence polarization | 360,000 compounds, 2.8% hits; also: series mostly up to about 57 µM; nearly all actives have a fitted effect of over 65% in size
TDP1 block = TDP1 (human) enzyme inhibition; 350,000 compounds, 0.28% hits; recombinant TDP1, AlphaScreen DNA substrate cleavage; Q9NUW8; AID 485290; Potency, µM (highest dose often 130 µM), without a hit: top-dose activity change, negative = inhibition, usual class: inhibitors; also: nearly all actives have a fitted effect of over 40% in size
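Recombinant E. coli-expressed Tdp1 (1 nM) preincubated with compound 15 min at RT, then 5'-biotin/3'-phosphotyrosine-FITC DNA substrate (15 nM) added for 5 min. AlphaScreen beads (10 ug/ml) added, 10 min RT; tyrosine-FITC cleavage read as signal loss.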
Numbers without * were called inactive; ? = inconclusive; . = no result given; [ ] = dose if it differs, or a comment. Calls follow the shape of the dose curve; as a rule, active = well fitted curve in the direction sought with a large enough effect; inconclusive = small, poorly fitted or top-dose-only effect, or another doubt; inactive = no such curve, though single readings can be large; an effect the other way counts as inactive or inconclusive. % is scaled to controls: 0 for no effect and ±100 for the full control effect; potency is read from the fitted curve at half-maximal effect.

SMILES	TDP1 cell noCPT	TDP1 cell CPT	VDR inh	KAT2A inh	PLK1 PBD inh	TDP1 block
COc1cccc(-c2ccnc(-n3ncc(C(=O)N(C)CCc4ccccn4)c3C)n2)c1	-23%	17%	.	.	.	.
Cn1cc(/C=C2\SC(=O)N(c3ccccc3)C2=O)c2ccccc21	-28%	1%	9%	-1%	-2%	1%
O=C(O)C1CCC(NSc2ccccc2[N+](=O)[O-])CC1 (stereo unspecified)	2.6µM*	2.9µM*	28µM*	-3%	2.4µM*	6%
O=C1NC(c2ccco2)Nc2sc3c(c21)CCN(Cc1ccccc1)C3 (stereo unspecified)	16µM*	23µM*	-23%	-4%	-12%	-1%
O=C(C[n+]1ccc(-c2cc(C(=O)Nc3cccc(C(F)(F)F)c3)c3ccccc3n2)cc1)c1cccc([N+](=O)[O-])c1	23µM*	?	0%	-18%	?	3%
O=C(OCc1ccccc1)N1CCC2CC1c1cc(N3CCNCC3)ccc12 (stereo unspecified)	16µM*	?	.	.	-14%	.
COc1ccc(S(=O)(=O)N2CCN(CC(=O)Nc3ccc(Cl)c(C(F)(F)F)c3)CC2)cc1	8.2µM*	9.2µM*	10%	-3%	.	-5%
CC1=CC(C)(C)Nc2ccc(OC(=O)CN3C(=O)c4cccc5cccc(c45)C3=O)cc21	2.6µM*	2.9µM*	?	?	?	8%
O=C(Nc1c(Cl)cccc1Cl)C1CCN(C(=O)c2cccs2)CC1	-28%	-12%	19%	-3%	-7%	5%
COC(=O)c1ccccc1S(=O)(=O)Nc1cc(=O)c2ccccc2[nH]1	.	.	.	.	.	2%
Nc1nc(N)c(Br)c(Nc2ccc(Cl)c(Cl)c2)n1	?	?	-7%	.	0%	.
Cc1cccc(C)c1NCc1n[nH]c(=S)n1-c1ccccc1	?	12%	-16%	-1%	-14%	-2%
COc1cccc2c1OC(=O)CC2c1ccc(C)cc1 (stereo unspecified)	.	.	7%	?	.	5%[234 µM]
CC(C)Oc1ccc(C(=O)NCCc2csc(-c3cccc(F)c3)n2)cc1	0%	-25%	6%	4%	.	-2%
Cc1ccc(-c2nc(N/N=C/c3cccc([N+](=O)[O-])c3)c3ccccc3n2)cc1	15µM*	13µM*	3%	?	0%	10%
CCc1nc2ccc(C(=O)Nc3cccc(OCC(=O)N(C)C)c3)cn2c1N(C)Cc1cc2ccccc2s1	16µM*	16µM*	.	.	0%	.
CCOc1ccc(CCNC(=O)C2CSC3(C)CCC(=O)N23)cc1OCC (stereo unspecified)	27%	-1%	-7%	?	-5%	-2%
COCCn1c(=O)[nH]c2cc(C(=O)N3CCN(c4ccc(Cl)cc4)CC3)ccc2c1=O	6.5µM*	5.8µM*	-8%	-15%	-3%	0%
COc1ccc(-c2nnc(SCC(=O)NNC(=O)Cc3ccccc3)n2C)cc1OC	23µM*	?	40µM*	-1%	27µM*	3%
CCCN1CCC(=O)N([C@H](COc2ccccc2)Cc2ccccc2)CC1	?	26µM*	-4%	0%	-4%	.
C[C@]12CCC(=O)CC1=CCC1C3CC=C(C#N)[C@@]3(C)CC[C@@]12O (stereo partly specified)	-26%	-18%	-20%	-1%	-4%	.
CC(=O)N1CCCC(C)(C(=O)Nc2cccc(OC(C)C)c2)C1 (stereo unspecified)	4%	-19%	.	.	-11%	.
O=C(O)C/C(=C\c1cc2c(cc1Br)OCO2)c1nc2ccccc2s1	-4%	-15%	-13%	-9%	24µM*	11%
S=c1[nH]nc(COc2ccccc2)n1-c1ccc(Cl)cc1	23µM*	14%	-6%	.	-18%	.

Bioassay records as filed in PubChem.
